Experimental data published in PubChem BioAssay (NCATS).
Inconclusive results are not listed. Calls of active or inactive are those of the source. Unless noted, the call rests on the fitted dose curve; in most records, active means well fitted curve in the direction sought with a large enough effect; inconclusive means small, poorly fitted or top-dose-only effect, or another doubt; inactive means no such curve, though single readings can be large; an effect the other way counts as inactive or inconclusive.

Assays:
[1] = tested on: Zika virus NS2B-NS3 protease (linked construct); test: Confirmatory screen NINDS AMC qHTS for Zika virus inhibitors (AID 1347152); further: potency means the concentration at half of the fitted maximal effect; nearly all actives have a fitted effect of over 70% in size
In short: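 IC50s from 4-parameter Hill fits of percent inhibition, based on AMC fluorescence gain (340/450 nm) over 15 min with 10 microM Bz-Nle-KRR-AMC. Enzyme: 1 nM linked NS2B-NS3 in Tris-HCl pH 8.0; 15-min compound preincubation.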

[2] = Confirmatory screen GU Rhodamine qHTS for Zika virus inhibitors qHTS (AID 1347157); further: potency means the concentration at half of the fitted maximal effect; nearly all actives have a fitted effect of over 70% in size
In short: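 Percent inhibition came from the 15-min rise in Rhodamine110 fluorescence (1.5 microM substrate, ~15% conversion), normalized to no-inhibitor and no-enzyme wells and Hill-fitted. Unlinked protease, 25 nM, pH 8.0 Tris buffer; compounds up to 114 microM, 15-min preincubation.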

[3] = tested on: Zika virus NS2B-NS3 protease (linked); test: 384 well plate NINDS AMC confirmatory qHTS for Zika virus inhibitors (AID 1347163); further: potency means the concentration at half of the fitted maximal effect; nearly all actives have a fitted effect of over 50% in size
In short: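 Linked NS2B-NS3 protease (final 5 nM, 30 nM or 60 nM) was preincubated with compounds (final up to 1 mM) for ~15 minutes. Ac-VKTGKR-AMC substrate (final 30 microM) then reacted for 25 minutes at room temperature in the dark. Fluorescence (ex 355/em 460 nm) was normalized to no-enzyme and no-inhibitor controls.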

[4] = tested on: Zika virus NS2B-NS3 protease (linked construct); test: 384 well plate NINDS Rhodamine confirmatory qHTS for Zika virus inhibitors (AID 1347164);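 further: fluorescence from protease cleavage of Ac-LKRR-rhodamine 110 substrate; nearly all actives have a fitted effect of over 65% in size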; further: potency means the concentration at half of the fitted maximal effect;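 on activity change, negative = inhibition: top concentration of the series differs between compounds; plate controls were no-inhibitor control for no effect and no-enzyme control for full effect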
In short: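 Fluorescence at 485/538 nm was measured 25 minutes after adding 10 microM Ac-LKRR-Rd substrate, in the dark at room temperature. The protease (5, 30 or 60 nM final) had been preincubated ~15 minutes with compound; aprotinin as control.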

[5] = HepG2 cells viability qHTS for Zika virus inhibitors (AID 1347168); further: on the % scale 0 is the no-effect control and ±100 the full control effect
In short: (§1)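 Compounds were tested in concentration series on cells grown in DMEM containing 4% FBS. After 24 to 48 hours, cellular ATP was measured by luminescence with CellTiter Glo.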

[6] = NS1 protein of Zika virus - qHTS assay to identify small molecule inhibitors in human HEK 293 cells (AID 1347053);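 further: plate controls were infected untreated cells for no effect and uninfected cells for full effect; nearly all actives have a fitted effect of over 55% in size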
In short: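 Inhibition of NS1 expression was scored in HEK 293 cells given compound 1 h ahead of MR766 virus (MOI = 0.5). Following 24 h at 37 C, two anti-NS1 antibodies generated a TR-FRET signal, scaled between uninfected and infected controls.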

[7] = qHTS of pediatric cancer cell lines to identify multiple opportunities for drug repurposing: Primary screen for Saos-2 cells (AID 1347097); conditions: Saos-2 viability, CellTiter-Glo ATP luminescence, 48 h; further: potency means the concentration at half of the fitted maximal effect; nearly all actives have a fitted effect of over 40% in size
In short: (§2)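 Primary screen of approved and investigational compounds on cells in growth media at 37 degrees C, 5% CO2. MIPE set at 11-point and NPC set at 8-point dilutions; viability scored by ATP-based luminescence at 48 hours.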

[8] = qHTS of pediatric cancer cell lines to identify multiple opportunities for drug repurposing: Primary screen for NB1643 cells (AID 1347099); further: nearly all actives have a fitted effect of over 50% in size; further: potency means the concentration at half of the fitted maximal effect
In short: as §2

[9] = qHTS of pediatric cancer cell lines to identify multiple opportunities for drug repurposing: Primary screen for OHS-50 cells (AID 1347103); conditions: OHS-50 osteosarcoma viability, CellTiter-Glo luminescence, 48 h; further: potency means the concentration at half of the fitted maximal effect; nearly all actives have a fitted effect of over 40% in size
In short: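 Cells (500-1,000/well) rested 5 h, then received compounds for 48 h; metabolically active cells were measured by CellTiter-Glo luminescence. Final concentrations spanned up to 46 µM (MIPE, 11-point) or 0.59 nM-46 µM (NPC, 8-point) in primary screens, 11-point in follow-ups.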

[10] = tested on: Zika virus NS2B-NS3 protease; test: Primary screen GU AMC qHTS for Zika virus inhibitors (AID 1347154);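 further: 0% = no-inhibitor control and -100% = no-enzyme control; nearly all actives have a fitted effect of over 70% in size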
In short: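 Fluorogenic AMC-substrate cleavage by noncovalent NS2B-NS3 protease complex (25 nM, pH 8.0 Tris buffer with Tween 20) followed for 15 minutes at room temperature (~20% conversion). Percent inhibition from ex340/em450 signal change, fitted by 4-parameter Hill equation.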

[11] = Primary qHTS for inhibitors of La Crosse Virus (LACV) - induced cell death in SH-SY5Y cells (AID 1508616);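 further: top concentration of the series differs between compounds; 0% = infected DMSO wells and 100% = uninfected DMSO wells; higher means more rescue of cells from virus-induced death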
In short: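 SH-SY5Y cells (6000/well) plated 24 h, then given compounds by pin transfer and LACV at 0.01 MOI for 6 days at 37C. Viability measured by ATPLite luminescence, normalized to infected DMSO and uninfected DMSO.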

[12] = P-glycoprotein substrates identified in KB-3-1 adenocarcinoma cell line, qHTS therapeutic library screen (AID 1346986);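 further: potency means the concentration at half of the fitted maximal effect; potency is for cytotoxicity meaning loss of cell viability; nearly all actives have a fitted effect of over 60% in size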
In short: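 Cells seeded 500/well in DMEM/10% FCS; compounds pinned in dose-response; 72 h incubation; CellTiter-Glo added, 5 min, luminescence. KB-8-5-11 run ±tariquidar to test reversal of P-gp resistance.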

[13] = molecular target: N-terminal Xaa-Pro-Lys N-methyltransferase 1 (Homo sapiens) (UniProt Q9BV86); test: Confirmatory qHTS for Inhibitors of N-terminal methyltransferase 1 (NTMT1): MTaseGlo Assay (AID 1645874); further: nearly all actives have a fitted effect of over 65% in size; further: potency means the concentration at half of the fitted maximal effect;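 on activity change, negative = inhibition: luminescence from SAH made as NTMT1 methylates SPKRIA peptide using SAM; 0% = DMSO control and -100% = no-enzyme control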
N-terminal Xaa-Pro-Lys N-methyltransferase 1 (Homo sapiens), sequence (Q9BV86 whole entry, looked up): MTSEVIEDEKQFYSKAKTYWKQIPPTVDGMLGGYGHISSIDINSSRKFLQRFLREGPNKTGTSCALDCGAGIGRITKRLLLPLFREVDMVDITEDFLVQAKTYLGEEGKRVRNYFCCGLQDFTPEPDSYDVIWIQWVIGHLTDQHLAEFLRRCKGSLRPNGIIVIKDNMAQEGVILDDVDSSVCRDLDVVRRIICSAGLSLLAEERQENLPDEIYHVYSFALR
In short: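 qHTS format: NTMT1 125 nM, SAM 100 uM, peptide SPKRIA 1 uM final; 15 min compound preincubation, 30 min reaction at room temperature. MTase-Glo luminescence.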

Furin (Homo sapiens) = Furin (Homo sapiens) (UniProt P09958); test: Furin counterscreen qHTS for Zika virus inhibitors (AID 1347149); further: nearly all actives have a fitted effect of over 70% in size; further: potency means the concentration at half of the fitted maximal effect;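 on activity change, negative = inhibition: purified recombinant full-length human furin enzyme at 5 nM; fluorescence gain from furin cutting a BOC-RVRR-AMC peptide substrate over 15 min; top concentration of the series differs between compounds; plate controls were no-inhibitor control for no effect and no-enzyme control for full effect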
Furin (Homo sapiens), sequence (P09958 whole entry, looked up): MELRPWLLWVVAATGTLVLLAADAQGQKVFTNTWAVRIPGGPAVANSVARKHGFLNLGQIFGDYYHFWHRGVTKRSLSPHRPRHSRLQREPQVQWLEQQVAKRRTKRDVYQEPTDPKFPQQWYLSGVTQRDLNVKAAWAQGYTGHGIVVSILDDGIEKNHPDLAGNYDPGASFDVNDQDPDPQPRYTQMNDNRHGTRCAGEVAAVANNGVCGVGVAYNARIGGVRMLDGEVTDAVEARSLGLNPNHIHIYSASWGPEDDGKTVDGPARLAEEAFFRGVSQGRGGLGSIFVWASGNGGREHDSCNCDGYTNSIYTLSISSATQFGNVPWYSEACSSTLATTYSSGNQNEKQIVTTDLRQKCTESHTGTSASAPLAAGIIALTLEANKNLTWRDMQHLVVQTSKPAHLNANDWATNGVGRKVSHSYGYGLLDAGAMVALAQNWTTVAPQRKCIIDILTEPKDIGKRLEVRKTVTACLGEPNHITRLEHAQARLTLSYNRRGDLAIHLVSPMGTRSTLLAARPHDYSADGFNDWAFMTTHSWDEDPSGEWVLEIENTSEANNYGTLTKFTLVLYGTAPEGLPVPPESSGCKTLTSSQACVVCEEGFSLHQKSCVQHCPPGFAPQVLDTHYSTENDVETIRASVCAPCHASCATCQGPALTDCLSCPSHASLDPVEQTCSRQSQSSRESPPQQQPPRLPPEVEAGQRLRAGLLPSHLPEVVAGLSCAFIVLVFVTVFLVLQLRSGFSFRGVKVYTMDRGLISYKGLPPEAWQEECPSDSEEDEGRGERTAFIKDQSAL
In short: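 Fluorogenic cleavage of BOC-RVRR-AMC (2 microM final, Km ~15 µM) was monitored (ex 340, em 450 nm) at 37C after 15 min RT preincubation of 5 nM furin with compounds in HEPES pH 7.0 buffer with CaCl2 and Triton X-100. Percent inhibition was fitted to a 4-parameter Hill curve.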

[14] = tested on: Zika virus NS2B-NS3 protease (unlinked complex); test: Confirmatory screen GU AMC qHTS for Zika virus inhibitors (AID 1347153)
In short: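 Compounds were preincubated 15 min at room temperature with 25 nM noncovalent NS2B-NS3 protease at pH 8.0; AMC substrate added at 10 microM and 15-min fluorescence gain (340/450 nm) converted to percent inhibition, fitted 4-parameter.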

[15] = Vero cells viability qHTS for Zika virus inhibitors (AID 1347167); further: potency means the concentration at half of the fitted maximal effect
In short: as §1

[16] = Primary qHTS for small molecule stabilizers of the endoplasmic reticulum resident proteome: Secreted ER Calcium Modulated Protein (SERCaMP) assay (AID 1508630); further: on the % scale 0 is the no-effect control and ±100 the full control effect
In short: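 GLuc-SERCaMP-expressing SH-SY5Y cells, pretreated 16 h with compound, are challenged with thapsigargin to empty ER calcium stores; after 4 h, coelenterazine is added directly to the medium and luminescence is imaged.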

[17] = qHTS Assay for Identifying Gametocytocidal Compounds (AID 743244); further: potency means the concentration at half of the fitted maximal effect;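 on max response: on the % scale 0 is the no-effect control and ±100 the full control effect; actives lower the fluorescent signal which means gametocytes are killed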; conditions: P. falciparum 3D7 stage III-V gametocytes, alamarBlue, 72 h; max response: stronger effect = lower value
In short: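 Viability read-out was resazurin reduction (alamarBlue, 24 h) measured at Ex 525/Em 598 nm. Beforehand, late-stage (III-V) 3D7 P. falciparum gametocytes at 20,000 cells/well were incubated with compound 72 h at 37C under 5% CO2.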

[18] = qHTS profiling for inhibitors of Plasmodium falciparum proliferation (AID 504749); further: potency means the concentration at half of the fitted maximal effect;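 on activity, negative = inhibition: 0% = DMSO vehicle and full inhibition = artemisinin control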; on all read-outs here: nearly all actives have a fitted effect of over 60% in size; conditions: P. falciparum in erythrocytes, SYBR Green DNA, 72 h; for activity, negative = inhibition: at 28.7 µM (top of the series)
In short: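 Infected RBCs, 0.3% parasitemia/2.5% Hct final; cpd 72 h, 37 C, 5% CO2; lysis buffer with saponin/triton/SYBR Green I, o/n RT dark; FI 485/535; norm. to artemisinin (0.29 uM) and DMSO.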

[19] = qHTS Assay for Lipid Storage Modulators (AID 1519; calls by dose curve; on activity change, negative = inhibition: on the % scale 0 is the no-effect control and ±100 the full control effect); conditions: Drosophila S3 cells, BODIPY lipid droplet/cell ratio, laser cytometry, cells loaded with oleic acid
In short: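 Cells seeded at 5,000 per well were treated with compounds over a concentration series and loaded with oleic acid (400 uM, as added). Lipid droplet fluorescence (488 nm excitation, 500-530 nm channel) was read by laser-scanning cytometry and normalized to 20 uM Triacsin C.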

In the case of O=C(NCc1ccc(Oc2ccccc2)cc1)c1nc(-c2cc(Br)c(O)c(Br)c2)no1, the Potency [1] is reported as 13.9 µM (active), the Potency [2] is reported as 1.75 µM (active) and the Potency [3] is reported as 2.51 µM (active). The Potency [4] was 1.58 µM (active) and the Potency [5] was “inactive”.
For CC1CCC2C(=CCC(O)C2(C)C)C1(C)Cc1c(O)cc(CO)c(C=O)c1O (stereo not drawn), the Potency [2] was 24.3 µM (active).
With CCN(CC)c1ccc(C(=C2C=CC(=[N+](CC)CC)C=C2)c2cc(S(=O)(=O)O)ccc2S(=O)(=O)[O-])cc1 the outcome [6] was “inactive”, the Potency [7] was 21.1 µM (active) and the Potency [8] was 21.1 µM (active). The Potency [9] was 17.4 µM (active), the Potency [10] was “inactive” and the outcome [11] was “inactive”.
For C[C@@H]1COCCN1c1cc(C2(S(C)(=N)=O)CC2)nc(-c2ccnc3[nH]ccc23)n1 (stereo partly drawn), the Potency [12] was 6.51 µM (active).
For CC(C)(C)c1ccc(-c2nc3ccccc3[nH]2)cc1, the Potency [13] was 8.91 µM (active).
In the case of COc1ccccc1NC(=O)Nc1ccc2ccccc2c1, the Potency [13] is reported as “inactive”.
With CC1CCN(C(c2ccc(F)cc2)c2ccc(C(C)C(=O)O)cc2-c2ccc(C(F)(F)F)cc2)CC1 (stereo not drawn) the Potency (Furin (Homo sapiens)) was “inactive”, the Potency [1] was 13.9 µM (active) and the Potency [14] was 15.6 µM (active). The Potency [2] was 3.93 µM (active), the Potency [3] was 0.891 µM (active) and the Potency [4] was 2.51 µM (active). For the same compound, the Potency [15] was 18.6 µM (active) and the Potency [5] was “inactive”.
For O=C(NC(NC(=S)Nc1ccc(F)c([N+](=O)[O-])c1)C(Cl)(Cl)Cl)C(c1ccccc1)c1ccccc1 (stereo not drawn), the Potency [10] was “inactive” and the Potency [16] was “inactive”.
With C=CC(=O)Nc1cc(Nc2nccc(-c3cn(C)c4ccccc34)n2)c(OC)cc1N(C)CCN(C)C the Potency [12] was 10.3 µM (active).
In the case of Oc1ccc(Nc2nc(-c3ccc(Cl)cc3)cs2)cc1, the Potency [10] is reported as “inactive”.
In the case of CCNC(=O)[C@@H]1CCCN1C(=O)[C@H](CCCN=C(N)N)NC(=O)[C@H](CC(C)C)NC(=O)[C@@H](CC(C)C)NC(=O)[C@H](Cc1ccc(O)cc1)NC(=O)[C@H](CO)NC(=O)[C@H](Cc1c[nH]c2ccccc12)NC(=O)[C@H](Cc1cnc[nH]1)NC(=O)[C@@H]1CCC(=O)N1, the max response [17] is reported as 2.85% (inactive).
For CC[C@H](C)[C@H]1O[C@]2(CC[C@@H]1C)C[C@@H]1C[C@@H](C/C=C(\C)[C@@H](O[C@H]3C[C@H](OC)[C@@H](O[C@H]4C[C@H](OC)[C@@H](O)[C@H](C)O4)[C@H](C)O3)[C@@H](C)/C=C/C=C3\CO[C@@H]4[C@H](O)C(C)=C[C@@H](C(=O)O1)[C@]34O)O2, the Potency (Furin (Homo sapiens)) was “inactive”, the Potency [4] was “inactive” and the Potency [15] was “inactive”. For the same compound, the Potency [5] was “inactive”.
In the case of Cc1cc(CS(=O)(=O)c2ccccc2)cc(OCc2ccc(CN3CCC[C@@H]3CO)cc2)c1, the Potency [13] is reported as “inactive”.
For O=C(CC1NCCC[C@H]1O)Cn1cnc2cc(Br)c(Cl)cc2c1=O (stereo partly drawn), the Potency ([18]; parasite line A) was 2 µM (active) and the Potency ([18]; parasite line B) was 3.55 µM (active).
For CN(CC(=O)N(Cc1ccc(C2CCCCC2)cc1)c1ccc(C(=O)O)cc1)S(=O)(=O)c1c(F)c(F)c(F)c(F)c1F, the Potency [1] was 19.7 µM (active), the Potency [14] was 22.1 µM (active) and the Potency [2] was 3.5 µM (active). For the same compound, the Potency [3] was 50.1 µM (active) and the activity change, negative = inhibition [4] was -179% [at 100 µM] (inactive).
For Cc1ccn(-c2cc(Cl)ccc2[C@@H](Oc2cc(-c3ccc(C[C@H](N)C(=O)O)cc3)nc(N)n2)C(F)(F)F)n1, the Potency [2] was 22.1 µM (active) and the Potency [4] was 28.2 µM (active).
With CS(=O)(=O)c1ccc(-c2cn3ccccc3n2)cc1 the outcome [6] was “inactive”, the Potency [7] was 16.8 µM (active) and the Potency [8] was “inactive”. The Potency [9] was 17.4 µM (active), the Potency (Furin (Homo sapiens)) was 5.39 µM (active) and the Potency [1] was 21.5 µM (active). The Potency [14] was 24.1 µM (active), the Potency [15] was “inactive” and the outcome [11] was “inactive”. For the same compound, the Potency [16] was “inactive” and the Potency [13] was 9.55 µM (active).
With N#C[C@@H]1C[C@@H]2C[C@@H]2N1C(=O)[C@@H](N)C12CC3CC(CC(O)(C3)C1)C2 the max response [17] was -8.8% (inactive).
For CCCCC(=O)N(Cc1ccc(-c2ccccc2-c2nn[nH]n2)cc1)C(C(=O)O)C(C)C (stereo not drawn), the activity change, negative = inhibition ([19]; at 57.5 µM (top of the series)) was -6.27% (inactive), the max response ([19]; measured here: cell count channel max response) was 7.79% and the max response ([19]; measured here: lipid channel max response) was 4.86%. For the same compound, the activity, negative = inhibition ([18]; parasite line A) was 9.14% (inactive) and the activity, negative = inhibition ([18]; parasite line B) was 6.89% (inactive).
In the case of COc1cc(N2CCN(C(C)=O)CC2)ccc1Nc1ncc(Cl)c(Nc2ccc(N3CCN(C(C)=O)CC3)cc2OC)n1, the Potency [12] is reported as 14.6 µM (active) and the Potency [13] is reported as 49.4 µM (active).
With Nc1nc(NCC2CCC(CNS(=O)(=O)c3cccc4ccccc34)CC2)nc2ccccc12 (stereo not drawn) the Potency [10] was “inactive” and the Potency [16] was “inactive”.
In the case of COCCNCc1ccc(-c2cc3nccc(Oc4ccc(NC(=S)NC(=O)Cc5ccc(F)cc5)cc4F)c3s2)nc1, the Potency [12] is reported as 23.1 µM (active).
For Nc1ccc(N)c([N+](=O)[O-])c1, the Potency [17] was 39.8 µM (active) and the outcome [11] was “inactive”.
With Clc1ccccc1CNCC1CCC(CNCc2ccccc2Cl)CC1 (stereo not drawn) the Potency [10] was “inactive” and the Potency [16] was “inactive”.
